# High-throughput results: PubChem, National Center for Advancing Translational Sciences (NCATS)
# HCV inh = blocks hepatitis C virus. Huh7.5.1 HCVcc-Cre infection, luciferase reporter, 44 h. Potency, µM (doses to about 41.8 µM), hits mostly inhibitors. actives 3.4% (n = 340,000). AID 651820
#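 Compounds are dispensed onto cells plated 4 h earlier at 1,000 per well, with HCVcc-Cre virus (about 0.5 moi) added next. Following 44 h of culture, luminescent signal is measured for 15 sec after 15 min with substrate at room temperature.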
# Pf growth 96h = inhibits malaria parasite growth, 96 h; actives 6.9% (n = 320,000); P. falciparum luciferase reporter growth, 96 h; AID 504834; Potency, µM (titrated, usually from 28.7 µM), actives largely listed as inhibitors
#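 Two-generation exposure (96 h) targets delayed-death phenotype. Reporter parasites carrying integrated firefly luciferase, in red cells at 2% hematocrit and 0.05% parasitemia final, kept at 37 C, 5% CO2; luminescence loss indicates inhibition.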
# HCMV antiviral = blocks human cytomegalovirus replication | HFF cells, HCMV-luciferase reporter, 72 h; stronger effect = lower value | activity change, negative = inhibition, % at 57.5 µM | actives 4.5% (n = 410,000); in the data active means activity change below about -60%; inconclusive means no clear call, values can overlap the other calls; inactive means above about -39%
#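 Steps: HFFs plated, 16 h 37C; compounds added; HCMV-luciferase added to MOI 1 PFU/cell; 72 h 37C; OneGlo reagent, 5 min room temperature; luminescence read, normalized to controls.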
# Pf growth 48h = inhibits P. falciparum growth in the first generation, 48 h | P. falciparum luciferase growth in erythrocytes, 48 h | Potency, µM (doses to about 28.7 µM), actives largely listed as inhibitors | actives 5.9% (n = 310,000) | AID 504832
#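 Read-out is firefly luciferase luminescence from an integrated reporter in P. falciparum, so falling signal marks reduced parasite growth. Infected erythrocytes were at 2% hematocrit and 0.1% parasitemia (final) in Albumax-supplemented RPMI 1640.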
# Numbers stand for hits; . = inactive; ? = inconclusive; / = no result shown; [ ] = dose if it differs, or a comment. An excerpt weighted towards active compounds, which were near 13% of everything screened. Unless noted, the call rests on the fitted dose curve; in most records, active means well fitted inhibition curve with a large enough effect; inconclusive means small, poorly fitted or top-dose-only effect, or another doubt; inactive means no such curve, though single readings can be large or run the other way.
SMILES,HCV inh,Pf growth 96h,HCMV antiviral,Pf growth 48h
Cn1c(=O)c(C(=O)NNC(=O)c2ccccc2Br)c(O)c2ccccc21,.,2.1µM,?,.
CCN(CC)c1ccc(NC(=O)c2cc(C)nc3c2c(C)nn3-c2ccc(C)cc2)c(C)c1,/,/,.,/
COc1ccc2c(c1)c1c(c(=O)n(-c3ccc(F)c(Cl)c3)c(=O)n1CC(=O)N1CCCC1)n2C,/,/,.,/
CCCOc1ccc(CN2C(=O)C(=O)c3cccc(C)c32)cc1,/,/,.,/
COc1cc(CN=C(C)c2c(O)n(C3CCCCC3)c(=O)[nH]c2=O)cc(OC)c1,10µM,.,.,?
Cc1ccc(S(=O)(=O)c2c(N)n(CCC(C)C)c3nc4ccccc4nc23)cc1,?,13µM,/,/
CCN(Cc1ccccc1)S(=O)(=O)c1ccc2c(c1)CC(C)N2C(=O)C1CCC1 (centres undefined),/,/,.,/
CC(=O)c1cc(C(=O)N2CCCC(CCC(=O)N(C)CCc3ccccn3)C2)cs1 (centres undefined),.,.,-66,.
CC1=CC(C)(C)N2C(=O)C3(C(C#N)=C(N)OC4=C3C(=O)CCC4)c3c(C)c(C)cc1c32 (centres undefined),.,.,.,.
CC(=O)Nc1ccc(C(=O)CSc2nnc3cc(C)c4ccccc4n23)cc1,/,/,.,/
FC(F)(F)c1cnc(NNC(=S)Nc2ccccc2Cl)c(Cl)c1,?,?,-100,?
CCOc1ccc2nc(N3CCCC(C(=O)NCCc4ccc(SC)cc4)C3)sc2c1 (centres undefined),/,/,.,/
Cc1ccc(NCc2cccn2-c2nnc(N3CCC(C(=O)NCc4ccc(F)cc4)CC3)s2)cc1,/,/,-78.5,/
Cc1ccc(S(=O)(=O)c2cn(C)c3cc(N4CCCCCC4)c(F)cc3c2=O)cc1,/,/,.,/
CC1=C(C(=O)OCc2ccc3c(c2)OCO3)C(c2ccccc2OCc2ccccc2)NC(=O)N1 (centres undefined),10µM,/,.,10µM
CC(CNC(=O)c1ccc(Cn2c(SCc3ccccc3)nc3cccnc32)cc1)c1ccccc1 (centres undefined),/,/,.,/
COc1ccc(NC(C)=O)cc1NC(=O)c1cccc(S(=O)(=O)N2CCc3ccccc32)c1,10µM,?,.,13µM
COc1ccc(C(=O)NCc2nnc(SCC(=O)N3CCCCC3)o2)cc1OC,.,3.3µM,.,/
O=C(Nc1ccccc1C(F)(F)F)N1CCOc2ccc(Cl)cc21,/,/,.,/
COc1ccc(-c2cc(C(=O)NCCc3ccccc3)c3c(-c4ccc(Cl)cc4)[nH]nc3n2)cc1,/,/,-98,/
Cc1ccc(-n2nc3c(=O)n(CC(=O)NC(C)CCc4ccccc4)nc(C)c3c2C)cc1 (centres undefined),2.2µM,?,/,.
O=C1CN(C(=O)c2c(F)cccc2Cl)C(c2ccc(F)cc2)c2cc(Br)ccc2N1 (centres undefined),/,/,.,/
CN1C(=O)COCc2cc(-c3ccc(F)c(Cl)c3)ccc21,/,/,.,/
Cc1nn(-c2ccccc2)c(C)c1NC(=O)COC(=O)c1ccc(NC(=O)CC#N)cc1,.,/,-67.9,/
O=C1N(Cc2cccc(Cl)c2)C[C@@H]2C[C@@H](c3ccccn3)N3CCC[C@@]123,.,?,.,?
SMILES,HCV inh,Pf growth 96h,HCMV antiviral,Pf growth 48h
Oc1ccccc1-c1nc(NCc2ccccc2)c2ccccc2n1,11µM,?,.,?
CCOC(=O)c1ccccc1NC(=O)c1cn(-c2ccc(OC)cc2)c(=O)c2ccccc12,.,2.94µM,?,?
CCN(CC)CCn1c(NC(=O)c2ccccc2O)nc2ccccc21,?,.,?,.
Cc1cnc(NC(=O)CC(C)c2ccccc2)s1 (centres undefined),?,.,-68,.
Cc1c(C(=O)N2CCN(C)CC2)oc2c1C(=O)CC(C)(C)C2,.,?,.,.
O=c1ccc2ccccc2c2ccccc12,/,/,-99.2,/
COc1ccc(Cl)cc1C(=O)NCC(c1ccc(N(C)C)cc1)N1CCCC1 (centres undefined),/,/,.,/
O=C(CN1CCCCC1)Nc1ccc(C(F)(F)F)cc1Cl,.,.,-70,.
COC(=O)C1(O)CC(c2ccccc2)C(C(=O)c2ccccc2)N1c1ccc(Cl)cc1 (centres undefined),/,/,.,/
Cc1ccc(S(=O)(=O)N2[C@@H](Cc3ccccc3)CO[C@H]2CC(=O)c2ccc(F)cc2)cc1,/,/,.,/
COc1ccc(Cc2noc(CN(C)Cc3ccc(-n4cccn4)cc3)n2)cc1OC,?,2.1µM,.,.
COc1cc2c(cc1OC)C1O[C@](CCCCN3C(=O)c4ccccc4C3=O)(C2)Oc2c1c(=O)oc1ccc(F)cc21,/,.[5.75 µM],/,?
COc1cc(CN2CCN(C(=O)c3cccc4ccccc34)CC2)cc(OC)c1O,.,15µM,.,.
COC(=O)CCS(=O)(=O)c1nc(-c2ccccc2)cc(C(F)(F)F)n1,?,/,/,.
NCCc1nc(-c2ccccc2)cs1,.,13µM,.,.
COc1ccc(-c2c(-c3cc(OC)cc(OC)c3)n(C)c3ccc(-c4cccc5[nH]ccc45)cc23)cc1,.,?,.,?
Cc1ccc(-n2nnnc2SCC(=O)c2cc(C)n(CC3CCCO3)c2C)cc1 (centres undefined),.,1.47µM,.,?
CCn1cc(C(=O)O)c(=O)c2cc(F)c(N3CCN(C(=S)NC(=O)c4ccccc4F)CC3)cc21,.,6.6µM,.,4.1µM
Cc1ccccc1N1C(=O)C(Cl)=C(N2CCN(c3ccccc3)CC2)C1=O,.,3.7µM,.,.
C/C(=N/OCC(=O)NCCCCCCNC(=O)CO/N=C(/C)c1cccs1)c1cccs1,22µM,?,?,.
Cc1cc(F)ccc1NC(=O)CCSc1nc(-c2ccco2)cc(C(F)(F)F)n1,/,/,.,/
CCc1ccc(CN(C)CC(O)COc2cccc3ccccc23)cc1 (centres undefined),?,?,.,.
N=c1c2c(-c3ccccc3)c(-c3ccccc3)n(Cc3ccco3)c2ncn1Cc1ccccc1,.,2.62µM,.,/
Cn1c(=O)c(=O)n(C)c2cc(S(=O)(=O)CCC(=O)Nc3cccc(C(F)(F)F)c3)ccc21,.,10µM,.,.
Cn1cnnc1SCC(=O)NCCC(c1ccccc1)c1ccccc1,.,/,.,.
SMILES,HCV inh,Pf growth 96h,HCMV antiviral,Pf growth 48h
CCOC(=O)N1CCc2c(sc(NCc3sccc3C)c2C(=O)Nc2ccccc2OCC)C1,/,/,.,/
CCCCOc1ccc(C(=O)NNC(=S)NC(=O)CC)cc1,?,?,/,6.6µM
CC(=O)c1cccc(NC(=O)c2ccc(N(C)S(=O)(=O)c3ccc(C)cc3)cc2)c1,?,8.3µM,.,?
Cc1ccc(C(=O)COC(=O)Cc2ccccc2)cc1,.,.,.,.
COc1cc(COc2ccc3c(C)c(Cc4ccccc4)c(=O)oc3c2)cc(OC)c1OC,?,?,.,8.3µM
CCOc1ccc(NCc2cccn2-c2nnc(N3CCC(C(=O)NCCc4ccc(OC)c(OC)c4)CC3)s2)cc1,/,/,-84.8,/
CN1CCN(c2ccccc2NC(=O)c2ccc(-c3ccccc3[N+](=O)[O-])o2)CC1,?,.,.,5.2µM
COc1ccc(C2CC(=O)c3c([nH]c(C(=O)OCCOc4ccccc4)c3C)C2)cc1OC (centres undefined),/,/,.,/
COc1cccc(NC(=O)CN(C)C(=O)c2cn(-c3ccccc3)nc2-c2cccs2)c1,?,.,.,?
Cc1ccc(S(=O)(=O)N2CCC(C(=O)Nc3ccc(Oc4ccccc4)cc3)CC2)cc1,/,/,.,/
CC1(C)CC(=O)C2=C(C1)N(CCN1CCOCC1)C1=C(C(=O)CC(C)(C)C1)C2c1cccc(F)c1,.,.,.,12µM
Cc1cc(C)cc(NC(=O)CCS(=O)(=O)c2cccc3nsnc23)c1,/,/,.,/
COc1cccc(NC(=S)NC2CC3CCCC(C2)N3C2CCCC2)c1 (centres undefined),.,.,.,?
